The full ranking holds about 33,000 sequences; the median of “normalized occupancy” is about 0.075, and the highest 2% start at about 0.095. Only a selection was taken, and the highest values are over-represented in it overall.
These sequences were tested against MaxL homodimer (Homo sapiens, UniProt P61244 1-160) (assay: universal protein-binding microarray (PBM); PBS-based mixture, 10 nM His-tagged protein dimer, 2% milk, 200 ng/uL BSA, 50 ng/uL salmon testes DNA, 0.02% TX-100; detection with Alexa 488 anti-His antibody;; high values mean tight binding). Settings: protein: recombinant; tags: C-terminal His-tag (pET21a); chain copies: 2; dsDNA, one strand shown.
Outline: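 Agilent 4 x 44 K arrays carrying the 'all 10-mer' universal design were incubated with His-tagged protein dimer at 10 nM. Protein that bound was tagged using fluorophore-conjugated anti-His antibody at 10 ng/μL, and a GenePix 4400A scanned the arrays to give an intensity for every 8-mer. Each binding occupancy value expresses an intensity relative to the top-ranked intensity.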

Sequence of MaxL homodimer (P61244 whole entry): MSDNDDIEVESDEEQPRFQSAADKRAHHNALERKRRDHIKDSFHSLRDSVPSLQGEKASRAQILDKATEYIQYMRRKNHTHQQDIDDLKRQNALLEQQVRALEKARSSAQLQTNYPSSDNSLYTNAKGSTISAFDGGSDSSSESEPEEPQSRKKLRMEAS

Sequence | binding signal [normalized occupancy]
CGCGCGTC | 0.075
CACATGCA | 0.138
GAAATTTA | 0.0725
AGCATAAC | 0.0787
CGTGCGTC | 0.0896
CGCACGAG | 0.107
CGAAGGTA | 0.0721
GGCGTTCA | 0.0718
AAGTGGAA | 0.072
AGCATATA | 0.0807
AGGTGGGC | 0.0818
AATGCACT | 0.0779
CATGGGAC | 0.0894
CCCGGTAG | 0.0721
ACACGAGG | 0.144
GAAGTGCA | 0.0728
AGCGTTCA | 0.0757
ACCCCATG | 0.102
ACCCATGG | 0.0853
AAGCACGA | 0.0867
ACCGTGCT | 0.0773
ACCACAGG | 0.0732
CACGCTTC | 0.098
CAAAATTG | 0.0748
CCGCCCTA | 0.0723

Sequence | binding signal [normalized occupancy]
ACGTGTGG | 0.104
ATGTGCGC | 0.0928
GTCAAGGA | 0.0749
AGTCAGCG | 0.0777
AACACGTA | 0.083
CACGAATG | 0.0777
TCAATAGA | 0.0745
ACACGAGA | 0.0977
GAGCATGC | 0.113
GACGTGAC | 0.0813
ATGGAGAA | 0.0775
CACGTAGG | 0.0797
CCTAGATA | 0.0756
ATATGCGA | 0.0834
ACAGCTAT | 0.0762
GAACATGA | 0.0904
TACATACA | 0.092
CATGCATC | 0.0997
ATAAATAG | 0.0754
ACACGTGG | 0.852
CACGTGCG | 0.641
ATCGCGTG | 0.127
ACACGCAT | 0.0976
CTAGCTCA | 0.0759
ACAATAGA | 0.0762

Sequence | binding signal [normalized occupancy]
CATGGTAG | 0.0879
CACGTTTA | 0.0986
CGGGTGCA | 0.0755
ACATCCGC | 0.0795
GATCACCC | 0.0786
ATAGTCTG | 0.0754
GGAAGAGA | 0.0767
CCTTTATA | 0.0822
CCGACTTA | 0.0735
CCGTGTGA | 0.0836
ACGCGTGC | 0.13
AACCCATA | 0.0815
ACTCTGAA | 0.0737
CGTGCACA | 0.0958
CTTATGGC | 0.0778
ACGTCGTC | 0.0822
TCGTGGCA | 0.0869
AATCATGA | 0.0851
CCCATGGA | 0.0846
CATGCCAC | 0.0989
ACGGGTGA | 0.0801
AACGCGCG | 0.0803
CTGACACC | 0.0794
TCGACAGA | 0.0736
CCACCTCG | 0.0794

Sequence | binding signal [normalized occupancy]
AACACGCC | 0.0909
ACTTTAGG | 0.073
CATATTGA | 0.0806
GGTGATCA | 0.0835
TAACTAGA | 0.0765
GACGCCTC | 0.0726
CGACATGA | 0.0858
CGCGTGAG | 0.109
GATGGCCA | 0.0755
CAACAATC | 0.0759
CATATGGA | 0.095
ACCCACGT | 0.0984
AACATGTC | 0.087
ACAGCACG | 0.0906
ACCCTGCA | 0.0751
CCCCCCCA | 0.0901
AGAGTGGG | 0.0749
AGCCATGA | 0.0819
ATGCATCC | 0.0863
AGCGTGAC | 0.101
ACAATGAA | 0.0787
TTCATAAA | 0.0768
AAATGCAT | 0.079
ACGTGATA | 0.11
ACACGTGA | 0.383

Sequence | binding signal [normalized occupancy]
CATTCGCA | 0.078
GAACACAC | 0.0767
AACGTGAG | 0.0854
GGCATGAC | 0.0858
CTGCTCCC | 0.0741
CCTCAACC | 0.0752
ACATAGCA | 0.0807
AAGCATGA | 0.101
AACACGAA | 0.0741
CTGAAAAC | 0.0806
CGACATTC | 0.0758
CCGTGGTA | 0.0806
CTATGCAG | 0.0757
AACGTGTA | 0.11
GAGACATA | 0.0802
GAGGTGGC | 0.0764
GTCATGAC | 0.0806
ATGGATGC | 0.082
CGGATGCC | 0.0725
CGGAGGTA | 0.0743
TATAAACA | 0.0776
TCAGACGA | 0.0739
GGTCTTAA | 0.075
CATGAGGG | 0.109
ATGTGTCC | 0.0851

Sequence | binding signal [normalized occupancy]
GCCCCCCC | 0.0757
CATATGGG | 0.103
CGCGCGCA | 0.075
ACCATGTC | 0.0794
CAAATGGG | 0.0805
CTACACAC | 0.093
TGGGTGAA | 0.0791
CTCACTTC | 0.0734
ATAGCGAA | 0.0727
GAACACAA | 0.0743
CTCGCCTC | 0.0748
CAGTGCTC | 0.0745
ACTAACCT | 0.0752
TGTAACAA | 0.0771
ACCGCTAC | 0.0748
ATTGAGAG | 0.0765
CCGAATGA | 0.0745
AAGCATCT | 0.0778
GTATGTTA | 0.0849
ATCATGAC | 0.0868
CACGCGCA | 0.135
AGGTGGAT | 0.08
CTATGGGC | 0.0769
CGTGTGCA | 0.0981
CACGCCTA | 0.0938

Sequence | binding signal [normalized occupancy]
GATGCTTA | 0.0759
ACACGTCG | 0.0849
TACATGAA | 0.0793
ACCTCTAT | 0.0776
CACATTGG | 0.0977
AAATGTGT | 0.0811
CTAGAATA | 0.0796
AAAATTAG | 0.0735
AGTCATGC | 0.096
ACTTCGGG | 0.0726
GATGTGCA | 0.0814
AAGACAAG | 0.0722
ATTCAGCA | 0.0725
AGACACGC | 0.0922
AACTTGCC | 0.0757
GTTACGTA | 0.0751
TGGCTAAA | 0.074
GATGTGAC | 0.0817
GAGAGCAC | 0.0743
AGACCTTA | 0.0772
AAATGCGC | 0.0749
ACGCATGG | 0.136
CATGTGGG | 0.144
TCGTGCCA | 0.0874
GCGAACTA | 0.0739

Sequence | binding signal [normalized occupancy]
AAAGGCAG | 0.0731
TCACGTAA | 0.086
CCGTGCAA | 0.078
AACAGGAT | 0.0759
ATACACGA | 0.0889
CTCCATGC | 0.0969
CTTTTGGA | 0.0744
AACATCTG | 0.0767
CATGACGG | 0.0797
GGGTGTTA | 0.0779
AAGATCTT | 0.0757
CACGCATC | 0.0962
CGTGCTCC | 0.085
ACGTGCAA | 0.098
CGTGGTTC | 0.0858
TACCTAGA | 0.073
AGCTCCAT | 0.0804
CCATGAGG | 0.112
CCCACGAA | 0.0758
GACCAGCA | 0.0755
CATGTGCA | 0.149
ATATGCAC | 0.092
CACGCTGG | 0.113
CTTGTGTA | 0.0811
GGACGGCA | 0.0718

Sequence | binding signal [normalized occupancy]
AACGCTTC | 0.0768
CCACGAAG | 0.0767
GAAAGCGC | 0.0724
AATGGGGG | 0.0803
ATTGATAA | 0.0774
AACGGTTG | 0.0768
TATGTGAA | 0.0871
CCACCTGG | 0.105
AGTGCGCA | 0.076
ACGTGCCC | 0.0948
CTCAACCC | 0.072
AGCACGTA | 0.0853
ACGCGCCT | 0.0828
AGAAACCC | 0.0744
AGTGTTCA | 0.0774
AACGCATA | 0.0871
CGATTGCA | 0.0745
CCCATGAC | 0.0853
CGAGCAGA | 0.0731
